# According to PubChem BioAssay (EPA / NIEHS):
# The source made the active and inactive calls. Rule for the calls: active = hit-call score of the fitted dose curve at least 0.9, where 1 is the maximum; inactive = score below 0.9.
# Columns and labels:
# [1] = ATG_E_Box_CIS: Attagene CIS-FACTORIAL HepG2 Assay for human Enhancer Box (E-box) (AID 2282936); conditions: HepG2 E-box cis-reporter transcription, actives raise or lower the signal
# Outline: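 Transiently transfected HepG2, endogenous TF-driven reporters, 24 h dosing. Readout: RT-PCR plus capillary electrophoresis of fluorescent reporter fragments. Gain or loss of signal fitted bidirectionally against DMSO baseline.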
# [2] = ATG_M_61_CIS: Attagene CIS-FACTORIAL HepG2 Assay for M61 Transcription Factor (Internal Marker) (AID 2282937); conditions: HepG2 Attagene CIS-FACTORIAL M61 internal marker reporter; actives raise or lower the signal
# Outline: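 Transfect HepG2 with MRTUs; dose 24 h; isolate RNA; reverse-transcribe with DNase I treatment; PCR-amplify, FAM-label and cut with HpaI for 2 h at 37 C; resolve by CE. Bidirectional fitting against DMSO.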
# [3] = ATG_EGR_CIS: Attagene CIS-FACTORIAL HepG2 Assay for human Early Growth Response 1 (EGR1) (AID 2282938); conditions: HepG2 Attagene CIS-FACTORIAL EGR reporter mRNA; actives raise or lower the signal
# Outline: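 After a 24 h treatment of transiently transfected HepG2 cells, total RNA was reverse-transcribed and reporter sequences PCR-amplified, labelled and run on capillary electrophoresis. Reporters sit under cis-regulatory promoters sensing endogenous factors.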
# [4] = ATG_M_19_CIS: Attagene CIS-FACTORIAL HepG2 Assay for M19 Transcription Factor (Internal Marker) (AID 2282939); conditions: HepG2 Attagene CIS-FACTORIAL M19 internal marker reporter; actives raise or lower the signal
# Outline: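 HepG2 cells transiently transfected with cis-regulated multiplexed reporter units, dosed 24 h. Reporter mRNA quantified by RT-PCR and capillary electrophoresis; internal background marker fitted bidirectionally versus DMSO.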
# [5] = ATG_ERE_CIS: Attagene CIS-FACTORIAL HepG2 Assay for Estrogen Response Element (ERE) (AID 2282940); conditions: HepG2 ERE cis-reporter, Attagene RNA transcript; actives raise or lower the signal
# Outline: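 HepG2 cells transiently transfected with multiplexed cis-element reporter units, measuring endogenous transcription factor activity; ERE reporter mRNA quantified after 24 h exposure by RT-PCR, fluorescent labelling, HpaI digestion and capillary electrophoresis. Bidirectional change versus DMSO.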
# [6] = molecular target: Hepatocyte nuclear factor 3-beta (Homo sapiens) (UniProt Q9Y261); assay: ATG_FoxA2_CIS: Attagene CIS-FACTORIAL HepG2 Assay for human Forkhead box A2 (FOXA2) (AID 2282942); conditions: HepG2 cis-reporter transcription factor activity, 24 h; actives raise or lower the signal
# Hepatocyte nuclear factor 3-beta (Homo sapiens), sequence (Q9Y261 whole entry, looked up): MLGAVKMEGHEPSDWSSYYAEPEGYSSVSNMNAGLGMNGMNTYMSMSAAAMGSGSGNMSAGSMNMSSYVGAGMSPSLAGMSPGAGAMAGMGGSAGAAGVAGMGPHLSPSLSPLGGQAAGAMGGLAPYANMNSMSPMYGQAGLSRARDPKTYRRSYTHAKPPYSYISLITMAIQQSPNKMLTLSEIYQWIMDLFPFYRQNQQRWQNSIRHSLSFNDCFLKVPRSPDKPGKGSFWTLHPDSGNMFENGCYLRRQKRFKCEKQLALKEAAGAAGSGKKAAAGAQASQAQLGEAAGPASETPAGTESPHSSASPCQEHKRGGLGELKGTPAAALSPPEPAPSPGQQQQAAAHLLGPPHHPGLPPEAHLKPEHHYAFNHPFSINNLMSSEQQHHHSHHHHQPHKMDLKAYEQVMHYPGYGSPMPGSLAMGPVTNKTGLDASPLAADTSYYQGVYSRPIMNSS
# Outline: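 24 h dosing of HepG2 bearing cis-reporter constructs; mRNA readout by RT-PCR/CE fluorescence; bidirectional fit, DMSO baseline.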
# [7] = ATG_FoxO_CIS: Attagene CIS-FACTORIAL HepG2 Assay for human Forkhead box O (FoxO) (AID 2282943); conditions: HepG2 Attagene cis-reporter, FoxO element, mRNA; actives raise or lower the signal
# Outline: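 HepG2 cells transiently transfected with cis-element-driven reporter units report endogenous FoxO activity. After 24 h chemical exposure, reporter mRNA quantified by RT-PCR, fluorescent labeling, HpaI digestion and capillary electrophoresis; bidirectional fit versus DMSO.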
# [8] = ATG_GATA_CIS: Attagene CIS-FACTORIAL HepG2 Assay for human GATA Binding Protein (AID 2282944); conditions: HepG2 GATA cis-element reporter, Attagene multiplex mRNA; actives raise or lower the signal
# Outline: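 HepG2 cells transiently transfected with multiplexed cis-element reporter units measure endogenous GATA activity; after 24 h compound exposure, reporter mRNA quantified by RT-PCR and capillary electrophoresis. Changes fitted in both directions vs DMSO.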
# [9] = ATG_GLI_CIS: Attagene CIS-FACTORIAL HepG2 Assay for human Zinc Finger Protein GLI1 (AID 2282945); conditions: HepG2, Attagene cis-factorial reporter mRNA, GLI element; actives raise or lower the signal
# Outline: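 Transiently transfected HepG2 cells report endogenous transcription factor activity via cis-element-driven reporter units. After 24 h compound exposure, reporter mRNA was measured by RT-PCR with capillary electrophoresis; bidirectional fitting against DMSO baseline.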
# [10] = ATG_Ets_CIS: Attagene CIS-FACTORIAL HepG2 Assay for human Erythroblast Transformation Specific (ETS) (AID 2282941); conditions: HepG2 ETS cis-reporter transcription, actives raise or lower the signal
# Outline: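 Cis-regulated reporter mRNA induction in HepG2 (transient transfection), 24 h exposure, RT-PCR plus capillary electrophoresis detection; DMSO serves as negative control and baseline.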
Compound,outcome [1],outcome [2],outcome [3],outcome [4],outcome [5],outcome [6],outcome [7],outcome [8],outcome [9],AC50 [3],outcome [10],AC50 [5]
CC(C)=CC1CC(C)CCO1 (stereo not drawn),inactive,inactive,inactive,inactive,inactive,inactive,inactive,inactive,inactive,,,
O=C1OC(=O)c2cc(Oc3ccc4c(c3)C(=O)OC4=O)ccc21,inactive,inactive,inactive,inactive,inactive,inactive,inactive,inactive,inactive,,,
O=c1cc(-c2ccccc2)oc2ccccc12,inactive,inactive,,inactive,inactive,inactive,inactive,inactive,inactive,82.1 µM (active),,
CC(=O)[C@H]1[C@H](C#N)C[C@H]2[C@@H]3CC=C4C[C@@H](O)CC[C@]4(C)[C@H]3CC[C@@]21C,inactive,inactive,inactive,inactive,inactive,,inactive,,inactive,,inactive,
CC(=O)OC(C)C,inactive,inactive,inactive,inactive,inactive,,inactive,inactive,inactive,,inactive,
CCCCC(CC)COCC1CO1 (stereo not drawn),inactive,inactive,inactive,inactive,inactive,inactive,inactive,inactive,inactive,,,
COc1ccc(-c2coc3cc(O)ccc3c2=O)cc1,inactive,inactive,inactive,inactive,,inactive,inactive,inactive,inactive,,,2.23 µM (active)
COc1ccc([C@@H]2CC(=O)c3c(O)cc(O[C@@H]4O[C@H](CO[C@@H]5O[C@@H](C)[C@H](O)[C@@H](O)[C@H]5O)[C@@H](O)[C@H](O)[C@H]4O)cc3O2)cc1OC,inactive,inactive,inactive,inactive,inactive,inactive,inactive,inactive,inactive,,,
CCC(CC)C(=O)O,inactive,inactive,inactive,inactive,inactive,,inactive,inactive,inactive,,inactive,
OC1CCCC1,inactive,inactive,inactive,inactive,inactive,inactive,inactive,inactive,inactive,,,
Cc1c(C)c([N+](=O)[O-])c(C(C)(C)C)c([N+](=O)[O-])c1C,inactive,inactive,inactive,inactive,inactive,,inactive,inactive,inactive,,inactive,
COC(=O)/C=C/C(C)=C\C=C\C(C)=C\C=C\C=C(C)\C=C\C=C(C)\C=C\C(=O)O,inactive,inactive,inactive,inactive,inactive,inactive,inactive,inactive,inactive,,,
Cc1cccc(N)n1,inactive,inactive,inactive,inactive,inactive,,inactive,inactive,inactive,,inactive,
Cc1cc(C)c(C(=O)O)c(C)c1,inactive,inactive,inactive,inactive,inactive,,inactive,,inactive,,inactive,
CCCCCCCCCCCCCOP(=O)(O)O,inactive,inactive,inactive,inactive,inactive,,inactive,inactive,inactive,,inactive,
